Data taken from PubChem BioAssay (NCI).
“And” between values parts separate entries of the source, which are not always exact repeats. Equal entries are not always repeated. About 83,000 compounds went through this panel and 20% of them were active in at least one assay; those are over-represented in the sample as a whole.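 In brief: 96-well plates, 48 h treatment, single concentration, percent growth endpoint.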 Values without a mark were called inactive. The source made the active and inactive calls. Rule for the calls: active = growth percent below 10; inactive = the rest.

tested on: MDA-MB-468 breast; test: NCI-60 one-dose screen, 48 h (100 = growth as untreated, 0 = no growth, -100 = all killed); details: 10 µM unless noted

SMILES | growth
Cc1nc(S(=O)(=O)c2ccccc2)c(S(=O)(=O)Cc2ccc([N+](=O)[O-])cc2)o1 | 78.1%
CC/C=C\C/C=C\C[C@H]1C/C=C2/C(=O)C=C[C@H]2C/C=C\CCC(=O)O1 | -7.14% (active)
O=c1nc2c(-c3nc4ccccc4s3)n[nH]n2c2sc3c(c12)CCCC3 | 120%
O=C1c2c(c3c4cccc(F)c4[nH]c3c3ccc4ccccc4c23)C(=O)N1O | 54.3%
COc1ccc2nc3cc([N+](=O)[O-])ccc3c(NNc3ccccc3)c2c1 | 58.3%
COc1cc2c3c(c4c5ccccc5[nH]c4c2c(OC)c1OC)C(=O)N(CCN1CCOCC1)C3=O | 65.7%
COC1=C(OC)C(=O)C(CCCCCCCCCCO)=C(C)C1=O | -34.8% (active)
COc1cc2c(O)n(CCCN3CCOCC3)c3c4cnc5cccc(c(=O)c3c2cc1OC)c54 | 47.1%
CC(C)(C)OC(=O)N1C/C(=C\c2cccs2)C(=O)/C(=C/c2cccs2)C1 | 87.5%
CCCCn1c(-c2ccc(C(=O)O/N=C(\N)c3ccc(OC)cc3)cc2)nc(-c2ccccc2)c1-c1ccccc1 | -14.4% (active)
CCOC(=O)c1c(SC)nn(-c2cc(=O)[nH]c3ccc(Br)cc23)c1N | 115%
CCCC[n+]1ccc(SCC(=O)n2ccc3ccccc32)c2ccccc21 | 52.1%
O=C1/C(=C/c2ccccc2[N+](=O)[O-])COc2ccc(O)cc21 | -9.15% (active)
COc1ccc(-c2cc(-c3ccc(Cl)cc3)nc(SCCCCCCC(=O)NO)n2)cc1 | 12.7%
N#C/C(=C\c1ccc(Br)cc1)n1nnc2ccccc21 | 6.92% (active)
COc1ccc(Nc2nc(SC)nc(-c3cccc([N+](=O)[O-])c3)c2C#N)cc1 | 54.7%
N#Cc1c(-c2ccccc2)nc2c(c(-c3ccc(Cl)cc3)nn2-c2ccccc2)c1-c1ccc([N+](=O)[O-])cc1 | 104%
COc1ccc(/C=C/C(=O)/C=C(/C=C/c2ccc(OC)c(OC)c2)OB(F)F)cc1OC | 45.6%
O=C(NNc1nc2cc(F)ccc2n2c(CN3CCC(O)C3)ccc12)c1cnccn1 (stereo not given) | -17.3% (active)
O=C(NC(=O)c1ccc(F)c(Cl)c1)NC1CC1 | 103% and 87.4%

SMILES | growth
Nc1ncnc2c1N=C(c1ccc(Br)cc1)CC(c1cccc(Nc3ccnc4cc(C(F)(F)F)ccc34)c1)N2 (stereo not given) | 60.7%
CC(=O)OC1CCC2(C)C(CCC3C4CC=C(C(C)=O)C4(C)OC(=O)CC32)C1 (stereo not given) | -72.4% (active)
Cn1ncc2c(Nc3ccc(Br)cc3)nc(Nc3ccc(Br)cc3)nc21 | 51.4%
Cc1cc(C2=NNC(=O)Cc3cc4c(cc32)OCCO4)cc(C)c1N | 9.52% (active)
O=C1CC(=O)N2CSCN(C(c3ccccc3)c3nc4ncncc4[nH]3)C2=N1 (stereo not given) | 102%
O=C(Nc1cc(-c2cccnc2)nc(NCCCN2CCOCC2)n1)c1cc(Br)cc(C(F)(F)F)c1 | 52.8%
Cn1cc(-c2nc(-c3c[nH]c4ncccc34)cs2)c2cccnc21 | -6.43% (active)
CC1CCC(C(C)C)C(NN)C1 (stereo not given) | 110%
COc1ccc(-c2ccc(NNC(=O)c3ccc(F)cc3)nn2)cc1OC | 56.2%
C=CCn1c(=O)c2cnc(Nc3ccc(N4CCN(C)CC4)cc3)nc2n1-c1cccc(C(C)(C)O)n1 | -0.604% (active)
CCCCCS(=O)(=O)Nc1ccc(C(=O)O)cc1 | 104%
Cc1ccc(-c2cc(O)c(-c3ccc(C)cc3C)cc2O)c(C)c1 | 46.5%
COc1ccc(OC)c(C2C(C#N)=C(N)Oc3cc(O)ccc32)c1 (stereo not given) | 81.1%
COc1ccc(-c2ccc(-c3ccc(C(=N)N)o3)o2)cc1 | 15.3%
CCOC(=O)Nc1ccc2c(c1)C(=O)N(CC)c1ccccc1O2 | -3.61% (active)
O=C(CCN1C(=O)/C(=C/c2ccc(O)cc2)SC1=S)Nc1ccc(Cl)cc1 | 95.3%
[2H]C([2H])([2H])Oc1cccc(/C=C/C(=O)/C=C(/C=C/c2cccc(OC([2H])([2H])[2H])c2OC([2H])([2H])[2H])OB(F)F)c1OC([2H])([2H])[2H] | 54.6%
Cc1cc2nc(NC(=O)CN3CCN(CCN4C(=O)c5cccc6cccc(c56)C4=O)CC3)sc2cc1C | 86.3%
Cc1ccccc1NS(=O)(=O)c1cccc(C(=O)Nc2ccc(Br)cc2)c1 | -2.56% [25 µM] (active)
COc1cc2cc(Oc3ccc(NC(=O)Nc4ccc(Cl)c(C(F)(F)F)c4)cc3)c(C)nc2cc1OCCN1CCOCC1 | -13.5% (active)
